70 compounds from the antibiotic and cytotoxicity screens of Wong et al. (2023) can be followed below.

Screen size: about 39,000 compounds; about 1,500 (3.8%) were called active. The list comes from a sample in which actives are over-represented; it also holds similar structures and randomly drawn compounds.

For this test, the system named is HSkMC (human skeletal muscle cells). Briefly: cytotoxicity call (relative viability < 0.9). The following applies: 10 µM.
For `C[C@@H]1CN([C@H](C)CO)C(=O)c2cc(NC(=O)Nc3cccc4ccccc34)ccc2O[C@H]1CN(C)CC1CCCCC1`, the cytotoxicity call was “inactive”. Next, `C[C@H](CO)N1C[C@H](C)[C@@H](CN(C)Cc2ccc(Oc3ccccc3)cc2)Oc2ccc(NC(=O)Nc3ccccc3)cc2C1=O`: “inactive”; `COc1ccc(NC(=O)N(C)C[C@H]2Oc3c(NC(=O)Nc4ccc(C(F)(F)F)cc4)cccc3C(=O)N([C@H](C)CO)C[C@@H]2C)cc1`: “inactive”.

With `C[C@@H]1CN([C@H](C)CO)C(=O)c2cc(NS(=O)(=O)c3ccc(Cl)cc3)ccc2O[C@@H](C)CCCCO[C@@H]1CN(C)C(=O)NC1CCCCC1`, the cytotoxicity call is “inactive”. Next, `OCc1cn(-c2ccccc2)nn1`: “inactive”. On to `COc1ccc([Si](C)(C)[C@H]2[C@H](CCO)O[C@@]3(C(=O)N(Cc4ccc(N(C=O)c5ccccc5)cc4)c4ccccc43)[C@@H]2C)cc1`, for which the cytotoxicity call was “inactive”. Next, `FC(F)(F)c1ccccc1/N=C1\CCCc2ccccc21`: “inactive”. Turning to `COc1ccccc1C#Cc1ccc2c(c1)O[C@@H](CN(C)C(C)=O)[C@@H](C)CN([C@H](C)CO)S2(=O)=O`, the cytotoxicity call was “inactive”.

For the compound `O=C(C[C@@H]1CC[C@@H](NC(=O)CN2CCOCC2)[C@@H](CO)O1)NCCc1ccccc1`, the cytotoxicity call was “inactive”. To `C[C@@H]1CN([C@@H](C)CO)S(=O)(=O)c2ccc(-c3ccccc3F)cc2O[C@H]1CN(C)Cc1cncnc1` belongs “inactive”; to `COc1ccc2c3c(ccc2c1)-c1[nH]c2ccccc2c1CC3`, “inactive”; to `COc1ccc(NC(=O)N(C)C[C@@H]2OCCCC[C@H](C)Oc3ccc(NC(=O)CCC(F)(F)F)cc3C(=O)N([C@@H](C)CO)C[C@@H]2C)cc1`, “inactive”. Consider `COc1cc(/C=C/C(=O)N2CCC=CC2=O)cc(OC)c1OCCOCCOCCOCCC(=O)OC(C)(C)C`, for which the cytotoxicity call was “active”. Next, `C[C@@H]1CN([C@@H](C)CO)C(=O)Cc2cc(NC(=O)CCN3CCOCC3)ccc2O[C@H]1CN(C)C(=O)NC1CCCCC1`: “inactive”; `C[C@@H]1COCC(=O)N1`: “inactive”; `COc1ccc(S(=O)(=O)Nc2cccc3c2O[C@@H](CN(C)S(=O)(=O)c2ccccc2)[C@@H](C)CN([C@H](C)CO)C3=O)cc1`: “inactive”. Next, `COCC#Cc1ccc2c(c1)O[C@@H](CN(C)C(=O)COC)[C@H](C)CN([C@@H](C)CO)S2(=O)=O`: “inactive”. As for `C[C@@H]1CN([C@H](C)CO)C(=O)c2cc(NC(=O)Nc3cccc4ccccc34)ccc2O[C@@H]1CN(C)Cc1ccc(Oc2ccccc2)cc1`, the cytotoxicity call was “inactive”. To `O=C1O[C@H](c2ccccc2)[C@H](c2ccccc2)N2[C@H]1[C@@H](C(=O)NC[C@@H](O)c1ccccc1)[C@]1(C(=O)Nc3ccc(C#CC4=CCCCC4)cc31)[C@H]2c1ccccc1OCCO` belongs “active”; to `C[C@@H]1CN([C@H](C)CO)C(=O)c2cc(NC(=O)Nc3cccc4ccccc34)ccc2O[C@H]1CN(C)Cc1ccccc1`, “inactive”; to `Cc1oc(C(C)(C)C)cc1C(=O)Nc1ccc(C(C)C)cc1`, “inactive”. Next, `C[C@@H]1CN([C@H](C)CO)C(=O)c2cc(NS(C)(=O)=O)ccc2O[C@@H]1CN(C)C(=O)Nc1ccc(C(F)(F)F)cc1`: “inactive”; `Cc1noc(C)c1NC(=O)N(C)C[C@@H]1OCCCC[C@H](C)Oc2ccc(NC(=O)NC3CCCCC3)cc2C(=O)N([C@@H](C)CO)C[C@H]1C`: “inactive”; `CNC[C@H]1OCCCC[C@@H](C)Oc2ccc(NC(=O)Nc3cccc4ccccc34)cc2C(=O)N([C@H](C)CO)C[C@@H]1C`: “inactive”. To `COc1ccc(CCN(C)CCCOc2ccc(S(=O)(=O)c3c(C(C)C)cn4ccccc34)cc2)cc1OC` belongs “active”; to `CCS(=O)(=O)Nc1ccc2c(c1)C(=O)N(C)[C@H]1CC[C@@H](CC(=O)N[C@H]3CCN(Cc4ccccc4)C3)O[C@@H]1CO2`, “inactive”; to `C[C@H](CO)N1C[C@H](C)[C@H](CN(C)Cc2ccncc2)Oc2ccc(NC(=O)Nc3cccc4ccccc34)cc2CC1=O`, “active”.

`CCN(CC)CCN(Cc1ccc(-c2ccc(C(F)(F)F)cc2)cc1)C(=O)Cn1c(SCc2ccc(F)cc2)nc(=O)c2c1CCC2`: the cytotoxicity call was “active”.

With `COc1ccc(S(=O)(=O)N(C)C[C@@H]2OCCCC[C@H](C)Oc3ccc(NC(=O)Nc4ccccc4)cc3C(=O)N([C@@H](C)CO)C[C@@H]2C)cc1`, the cytotoxicity call is “inactive”. To `C=CCN1C(=O)[C@]2(O[C@H](CCn3cc([C@H](O)c4ccccc4)nn3)[C@@H]([Si](C)(C)c3ccc(OC)cc3)[C@@H]2C)c2cc(N3C(=O)c4cccc5cccc3c45)ccc21` belongs “inactive”; to `C[C@@H]1CN([C@@H](C)CO)C(=O)c2cc(NC(=O)CCN3CCOCC3)ccc2O[C@@H]1CN(C)CC1CC1`, “inactive”. Next, `C[C@@H]1CN([C@@H](C)CO)C(=O)c2cc(NC(=O)Nc3cccc4ccccc34)ccc2O[C@@H]1CN(C)S(=O)(=O)c1ccc(Cl)cc1`: “inactive”; `C[C@H](CO)N1C[C@H](C)[C@@H](CN(C)Cc2ccc(Oc3ccccc3)cc2)Oc2ccc(NC(=O)Nc3ccc(C(F)(F)F)cc3)cc2C1=O`: “active”; `C[C@@H]1CN([C@H](C)CO)C(=O)c2cccc(NC(=O)Nc3ccc(F)cc3)c2O[C@H]1CN(C)CC1CCCCC1`: “inactive”.

For the compound `C[C@@H]1CC=CC[C@@H](c2cccc(Cl)c2)NC(=O)[C@@H](Cc2ccccc2)N(C)C(=O)c2ccccc2O1`, the cytotoxicity call is “inactive”.

Take `COc1ccc(NC(=O)Nc2ccc3c(c2)C(=O)N([C@H](C)CO)C[C@H](C)[C@@H](CN(C)S(=O)(=O)c2c(C)noc2C)OCCCC[C@@H](C)O3)cc1`: the cytotoxicity call is “inactive”. Next, `Cn1nc(C2CC2)cc1N`: “inactive”; `C[C@H](CO)N1C[C@H](C)[C@H](CN(C)C(=O)Nc2ccc(C(F)(F)F)cc2)Oc2c(NC(=O)Nc3ccc(C(F)(F)F)cc3)cccc2C1=O`: “active”; `CCCCc1c(C)nc2ccc(Br)cc2c1SC(N)N`: “inactive”. `C[C@H]1CN([C@@H](C)CO)C(=O)Cc2cc(NC(=O)Nc3ccc(C(F)(F)F)cc3)ccc2O[C@H]1CN(C)Cc1ccc(-c2ccccc2)cc1`: the cytotoxicity call was “active”.

Regarding `O=C(C[C@H]1CC[C@H]2[C@@H](COC[C@H](O)CN2C(=O)c2cccnc2)O1)NCc1ccc(-c2ccccc2)cc1`, the cytotoxicity call is “inactive”. To `COc1ccc(C#Cc2cnc3c(c2)C(=O)N([C@H](C)CO)C[C@@H](C)[C@@H](CN(C)C(=O)CC2CC2)O3)cc1` belongs “inactive”; to `C[C@@H]1CN([C@H](C)CO)C(=O)CCCn2nncc2CO[C@@H]1CN(C)C(=O)Nc1cccc(Oc2ccccn2)c1`, “inactive”; to `CCCC[P+](CCCC)(CCCC)Cc1ccc(NC(=O)[C@@H](Cc2ccc3ccccc3c2)N=C(NC2CCCCC2)NC2CCCCC2)cc1`, “active”. Next, `Cc1ccccc1-c1ccc2c(c1)O[C@@H](CN(C)C(=O)Nc1ccc(C(F)(F)F)cc1)[C@H](C)CN([C@H](C)CO)S2(=O)=O`: “inactive”; `Cc1noc(C)c1NC(=O)N(C)C[C@H]1Oc2ccc(NC(=O)CCCN(C)C)cc2C(=O)N([C@@H](C)CO)C[C@H]1C`: “inactive”. On to `Cc1ccc(-c2nn[nH]n2)n1C`, for which the cytotoxicity call was “inactive”.

As to `C[C@H]1CN([C@@H](C)CO)C(=O)Cc2cc(NC(=O)CCN3CCOCC3)ccc2O[C@@H]1CN(C)Cc1ccc(C(=O)Nc2ccccc2N)cc1`, the cytotoxicity call is “inactive”. To `C[C@@H]1CCCCO[C@@H](CN(C)Cc2ccc(Cl)c(Cl)c2)[C@@H](C)CN([C@@H](C)CO)C(=O)c2cc(NS(=O)(=O)c3ccc(F)cc3)ccc2O1` belongs “inactive”; to `C[C@@H]1CCCCO[C@H](CN(C)C(=O)Nc2ccc(F)cc2)[C@@H](C)CN([C@H](C)CO)C(=O)c2cc(NC(=O)Nc3cccc4ccccc34)ccc2O1`, “inactive”. To `C[C@@H]1CN([C@@H](C)CO)S(=O)(=O)c2ccc(/C=C/c3ccccc3)cc2O[C@@H]1CN(C)C(=O)Nc1cc(F)ccc1F` belongs “inactive”; to `CC1C=CC=CC=CC=CC=CC=CC=CC(OC2OC(C)C(O)C(N)C2O)CC(O)C(C(=O)O)C(O)CC(=O)CC(O)CC(O)CC(O)CC(=O)CCCC(=O)CC(=O)OC1C(C)CC(C)C(O)CC(=O)c1ccc(N)cc1` (stereo not given), “active”; to `C[C@H](CO)N1C[C@H](C)[C@H](CN(C)C(=O)Nc2cccc3ccccc23)OCCCC[C@H](C)Oc2ccc(NS(C)(=O)=O)cc2C1=O`, “inactive”. In the case of `C[C@H]1CCCCO[C@H](CN(C)Cc2ccc(Cl)c(Cl)c2)[C@@H](C)CN([C@@H](C)CO)C(=O)c2cc(NC(=O)Cc3ccccc3)ccc2O1`, the cytotoxicity call was “inactive”.

Turning to `Cc1noc(C)c1NC(=O)Nc1cccc2c1O[C@@H](CN(C)S(=O)(=O)c1ccccc1)[C@H](C)CN([C@@H](C)CO)C2=O`, the cytotoxicity call was “inactive”. As for `CC(C)c1nc(/N=C/N(C)C)nc(=O)n1C`, the cytotoxicity call was “inactive”. Next, `Nc1[nH]ncc1-c1cc(Cl)ccc1Oc1cc(F)c(S(=O)(=O)Nc2cscn2)cc1Cl`: “inactive”; `NC(=O)N1CCc2n[nH]c(C(=O)N3CCOCC3)c2C1`: “inactive”; `C[C@H](CO)N1C[C@H](C)[C@@H](CN(C)C(=O)Nc2ccc(F)cc2)Oc2ccc(NC(=O)Cn3cnnn3)cc2CC1=O`: “inactive”.

In the case of `C[C@H]1CN([C@@H](C)CO)C(=O)Cc2cc(NC(=O)c3ccncc3)ccc2O[C@H]1CN(C)Cc1ccc(-c2ccccc2)cc1`, the cytotoxicity call was “inactive”. To `NNCCc1ccccc1` belongs “inactive”; to `Cc1cccc(NC(=O)Nc2ccc3c(c2)C(=O)N(C)[C@@H]2CC[C@H](CC(=O)NCc4ccccc4Cl)O[C@@H]2CO3)c1`, “inactive”; to `C[C@@H]1CN([C@H](C)CO)C(=O)c2cc(NC(=O)Nc3ccc(C(F)(F)F)cc3)ccc2O[C@@H]1CN(C)Cc1ccncc1`, “inactive”. To `C[C@H]1CN([C@@H](C)CO)C(=O)c2cc(NC(=O)CCC(F)(F)F)ccc2O[C@@H]1CN(C)C(=O)Nc1ccc(C(F)(F)F)cc1` belongs “inactive”. Next, `O=C(C[C@H]1C[C@H]2c3cc(NC(=O)Nc4ccccc4F)ccc3O[C@H]2[C@H](CO)O1)NCc1ccc(Oc2ccccc2)cc1`: “inactive”; `C[C@@H]1CN([C@@H](C)CO)C(=O)c2cc(NS(=O)(=O)c3ccc(F)cc3)ccc2O[C@H]1CN(C)Cc1ccc(Oc2ccccc2)cc1`: “inactive”; `O=C(C[C@H]1C[C@@H]2c3cc(NC(=O)NC4CCCC4)ccc3O[C@@H]2[C@H](CO)O1)NCc1ccc(-c2ccccc2)cc1`: “inactive”.

With `O=C(CN1CCOCC1)NCC[C@H]1CC[C@H](NC(=O)c2ccccc2F)[C@H](CO)O1`, the cytotoxicity call was “inactive”. To `Cc1cccc2c3c(ccc12)C1=C(C(=O)C3=O)C(C)CO1` (stereo not given) belongs “inactive”. Next, `C[C@H](CO)N1C[C@H](C)[C@H](CN(C)S(=O)(=O)c2ccc(Cl)cc2)Oc2ccc(NC(=O)Nc3ccc(C(F)(F)F)cc3)cc2CC1=O`: “active”.
